Measured values from PubChem BioAssay AID1376 (SRMLSC, 2008).
Hit rate of the full screen: of about 220,000 compounds, about 530 (0.24%) were called active. For the sample, actives were picked, then their nearest neighbours and some compounds at random. Results with a measured potency or affinity are listed apart. Values without a mark were called inactive. No stated cut-off is given here; in the data, active means inhibition above about 13%; inconclusive means no clear call, values can overlap the other calls; inactive means below that.

These molecules were tested against Bifunctional protein GlmU (Mycobacterium tuberculosis (strain ATCC 25618 / H37Rv)) (UniProt P9WMN3) (assay: inhibition of mycobacterial GlmU enzyme – biochemical, glucosamine-1-phosphate acetyltransferase (AID 1376;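 further: 0% = complete reaction with vehicle and 100% = reaction without substrate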)). Conditions: M. tuberculosis GlmU acetyltransferase enzyme assay; stronger effect = higher value;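 tested at 30 µM in the primary screen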.
Bifunctional protein GlmU (Mycobacterium tuberculosis (strain ATCC 25618 / H37Rv)), sequence (P9WMN3 whole entry, looked up): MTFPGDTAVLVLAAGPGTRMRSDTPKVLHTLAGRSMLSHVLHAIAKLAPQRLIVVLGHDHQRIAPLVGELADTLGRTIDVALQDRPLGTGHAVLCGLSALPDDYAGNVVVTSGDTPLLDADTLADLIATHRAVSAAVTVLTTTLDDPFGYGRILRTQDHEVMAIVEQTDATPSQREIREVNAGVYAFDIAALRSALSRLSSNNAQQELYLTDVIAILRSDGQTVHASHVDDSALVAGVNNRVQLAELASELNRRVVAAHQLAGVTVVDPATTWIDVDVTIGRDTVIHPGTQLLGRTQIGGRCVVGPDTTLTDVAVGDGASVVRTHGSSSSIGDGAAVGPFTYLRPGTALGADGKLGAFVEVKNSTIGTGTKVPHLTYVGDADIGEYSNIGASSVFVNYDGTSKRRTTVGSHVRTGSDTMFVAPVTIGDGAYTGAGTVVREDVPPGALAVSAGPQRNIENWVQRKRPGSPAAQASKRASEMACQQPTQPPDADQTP

| Structure (SMILES) | inhibition |
| --- | --- |
| O=C(NC1CC1)C1Nc2ccc(OC(F)(F)F)cc2C2C=CCC12 (stereo not drawn) | -0.17% |
| O=C(O)c1cc2sccc2s1 | 1.23% |
| CC(C(=O)NN)n1nnc(N2CCOCC2)n1 (stereo not drawn) | -4.73% |
| CCOc1cccc(CNCc2ccc(C(=O)O)cc2)c1 | -1.27% |
| COc1ccc(S(=O)(=O)NC2CC(C)(C)NC(C)(C)C2)c(C)c1C | 13.6% (active) |
| CC1CCC/C(=N/Nc2nc3ccccc3s2)C1 (stereo not drawn) | 1.47% |
| CCC(=O)N(Cc1cc2cc(C)c(C)cc2[nH]c1=O)C1CCCCC1 | -7.37% |
| Cc1ccc(SCc2cc(=O)[nH]c(N3CCN(C)CC3)n2)cc1 | 2.83% |
| Cc1nccn1CCCN1C(=O)OC2(CCCCC2)C1(C)O (stereo not drawn) | -0.12% |
| COc1ccc(-c2ccc(-c3noc(-c4cccc(OC)c4)n3)c(OC)n2)cc1 | 14% (active) |
| O=C(CCN1C(=O)c2ccccc2C1=O)NC(=S)Nc1ccccc1 | 2.69% |
| CCN(C(=O)c1cc2c(=O)[nH]c3ccc(C)cc3c2s1)c1cccc(C)c1 | 0.79% |
| COc1ccc(-n2cccc2/C=C2/NC(=O)N(c3cccc(Cl)c3)C2=O)cc1 | 1.07% |
| O=c1/c(=C\c2ccc(O)cc2)sc2nc(-c3ccccc3)c(-c3ccccc3)n12 | -5.24% |
| CC12CCC(C/C1=N\OC(=O)c1ccc(F)cc1)C2(C)C (stereo not drawn) | 1.74% |
| Cc1ccc(Sc2ccc(/C=C3/C(=O)NN(c4ccccc4)C3=O)o2)cc1 | 4.6% |
| CCOc1ccc(N2C(=O)c3cccnc3C2Nc2ccc(C)c(C)c2)cc1 (stereo not drawn) | -5.6% |
| CCOC(=O)C1=C2N(C)c3ccccc3N2CCC1=O | 0.79% |
| Cc1cc(N2CCN(C(=O)c3ccco3)CC2)n2nc(C)c(-c3ccccc3)c2n1 | 3.95% |
| CCS(=O)(=O)N1CCN(CC(=O)NC2CCCCC2)CC1 | 2.03% |

| Structure (SMILES) | inhibition |
| --- | --- |
| COC(=O)c1[nH]nc(C(=O)OC(C)(C)C)c1-c1ccccc1 | 13.6% (active) |
| O=C(O)c1cc(-c2ccc(/C=N/NC(=S)Nc3ccccc3)o2)ccc1Cl | 10.1% |
| CC(C)(C)NC(=S)Nc1ccc(Nc2ccccc2)cc1 | 13.4% (active) |
| O=C(Nc1ccc(Cl)cc1C(=O)O)c1ccc2c(c1)C(=O)N(Cc1ccco1)C2=O | 13.9% (active) |
| N#Cc1cc(N)ccc1-n1cccc1 | 13.7% (active) |
| CCCOC(=O)CSc1nc(N)c(C#N)c(-c2ccco2)c1C#N | 2.41% |
| O=C(Nc1ncc(Cc2cccc(C(F)(F)F)c2)s1)c1ccc(-c2cccc([N+](=O)[O-])c2)o1 | -6.86% |
| CCn1c2ccccc2c2cc(/C=N/n3cnnc3)ccc21 | 6.56% |
| S=c1nc(C2CCCCC2)[nH][nH]1 | 14% (active) |
| CSC1=NSC2=NC(=O)/C(=C/c3coc4ccccc4c3=O)C(=N)N12 | 8.95% |
| CC(=O)c1ccc(NC(=S)NC(=O)c2c(Cl)c(C)nn2C)cc1 | 5.85% |
| S=c1nc(C2CCCCC2)[nH]c2ccccc12 | -2.69% |
| Cc1cc(C)c2c(=O)n(CC(=O)Nc3ccc(Cl)cc3)sc2n1 | 13% (active) |
| CCS(=O)(=O)Nc1ccc(C2=NN(C(=S)Nc3ccccc3)C(c3ccco3)C2)cc1 (stereo not drawn) | -0.65% |
| CCCCOc1ccc(C2CCC(C(C)=O)C(C)C2)cc1 (stereo not drawn) | 13.4% (active) |
| Cc1cc(NC(=O)c2cc(-c3ccc(C)s3)nc3ccccc23)no1 | 2.43% |
| O=C(c1nnsc1S(=O)(=O)c1ccc(Cl)cc1)N1CCOCC1 | 0.93% |
| O=C1NN(c2ccc(Cl)cc2)C(=O)/C1=C\c1ccc(-c2cccc(C(=O)O)c2)o1 | 30.9% (active) |
| CCc1nnc(NC(=O)CSc2nc(-c3ccccc3)nc3ccccc23)s1 | -1.88% |
| Cc1c(C(=O)O)cccc1-c1ccc(/C=C2/NC(=O)N(c3ccccc3)C2=O)o1 | -0.48% |

| Structure (SMILES) | inhibition |
| --- | --- |
| CN(CC(=O)NCCc1ccc(Cl)cc1)S(=O)(=O)c1ccc2c(c1)c(=O)n(C)c(=O)n2C | -0.75% |
| CCCCCNC(=O)c1cc(S(=O)(=O)N2CCCC2)ccc1F | 0.96% |
| CC(C)Cc1nnc(NC(=O)c2cc(-c3ccccc3)nc3ccccc23)s1 | 0.66% |
| O=C(Nc1cccc(C(F)(F)F)c1)c1ccco1 | -3.67% |
| CCCN1C(=O)c2cc(C(=O)Nc3ccc(OC)cc3OC)ccc2C1Nc1ccc(OC)cc1OC (stereo not drawn) | -6.94% |
| CCC(=O)Nc1c(C)cc(C)cc1Cl | 2.67% |
| Cc1ccc(C(=O)C(OC(=O)CCC(=O)Nc2cccc(C)c2)c2ccccc2)cc1 (stereo not drawn) | 14.9% (active) |
| COc1ccc(NCC(=O)Nc2ccc(C#N)cc2)cc1Cl | 1.17% |
| Cc1cc(NC(=O)CCCn2nc([N+](=O)[O-])cc2C)no1 | 0.02% |
| O=C(/C=C/c1ccco1)Nc1cccnc1Cl | 0.97% |
| CC(=O)NC1(C(F)(F)F)C(=O)Nc2c1c(=O)[nH]c(=O)n2CCc1ccccc1 (stereo not drawn) | 1.88% |
| Cc1c(O)c2ccccc2oc1=O | 1.82% |
| O=C1[C@H]2[C@H](C=CC[C@H]2C(=O)N2CCN(c3ccccc3)CC2)CCN1Cc1ccc(Cl)c(Cl)c1 | 0.58% |
| Cc1ccc(-c2csc3ncnc(OCC(=O)NC(=O)NCc4ccco4)c23)cc1 | 2.74% |
| O=C1CCC/C(=N\NC(=O)c2ccc(CSc3cccc4cccnc34)cc2)C1 | 4.6% |
| CCN(CC)S(=O)(=O)c1cc(NC(=O)COC(=O)CCC(=O)c2cccs2)ccc1C | 1.97% |
| O=C(NC12CC3CC(CC(C3)C1)C2)c1cncc(O)c1 | 14.9% (active) |
| CC(C)CN(C(=O)CSc1nnc2c(Cl)cc(C(F)(F)F)cn12)C1CCS(=O)(=O)C1 (stereo not drawn) | 52.2% |
